In the supplement of paper PMC10849652:
About 7,900 targets were measured; listed, in parts, are those with a hit and a random draw of the rest. About 0.6% of all pairs of compound and target were hits.

How the values were obtained:
Assay in all cases: log2 fold change, soluble protein after heating vs DMSO (PISA); higher = thermal stabilisation; K562 cells, 10 uM, 30 min; active = over 0.2 and 3.5 SD of the protein, either way, in both replicates (recomputed)
[1] = compound: CC[C@@H]1C(=O)N(C)c2cnc(Nc3ccc(C(=O)NC4CCN(C)CC4)cc3OC)nc2N1C1CCCC1
Outline: (§1)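 For each measurement, 10 μM compound was applied for 30 min to K562 cells at 2×10^6 cells/mL. Aliquots were heated for 3 min across 48°C-58°C, pooled, and extracted in PBS with 0.5% NP-40 at 4°C; the supernatant after 21,000xg for 90 min was soluble protein. This was quantified by TMTpro 16plex LC-MS/MS with channel sums equalised, and thermal stability was reported relative to control samples from duplicates, on a log2 fold-change scale.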

volasertib = compound: CC[C@@H]1C(=O)N(C)c2cnc(Nc3ccc(C(=O)N[C@H]4CC[C@H](N5CCN(CC6CC6)CC5)CC4)cc3OC)nc2N1C(C)C [volasertib]
Outline: as §1

[2] = compound: CC[C@H](C)N1C=C(C2=C(C=C(C=C21)C3=CN=C(C=C3)N4CCNCC4)C(=O)NCC5=C(C=C(NC5=O)C)C)C
Outline: as §1

epoxomicin = compound: CC[C@H](C)[C@@H](C(=O)N[C@@H]([C@@H](C)O)C(=O)N[C@@H](CC(C)C)C(=O)[C@]1(CO1)C)NC(=O)[C@H]([C@@H](C)CC)N(C)C(=O)C [epoxomicin]
Outline: as §1

[3] = compound: CCn1c(C(=O)N(C2CC2)C2CC2)cc2c3c(ncn3C)c(Nc3cc(C)n(C)n3)nc21
Outline: as §1

[4] = compound: CCn1cc(-c2ccnc3[nH]c(-c4cccc(CN(C)C)c4)cc23)c(-c2ccc(NC(=O)N(C)C)cc2)n1
Outline: as §1

[5] = compound: CN(C)CC(=O)Nc1ccc2[nH]c(=O)c3ccccc3c2c1
Outline: as §1

rosiglitazone = compound: CN(CCOC1=CC=C(C=C1)C[C@H]2C(=O)NC(=O)S2)C3=CC=CC=N3 (racemic) [rosiglitazone]
Outline: as §1

[6] = compound: CN1C2=C(C3=C1C(=O)N(N=C3)CC4=CC(=CC=C4)N)SC(=C2)S(=O)C
Outline: as §1

[7] = compound: CN1CCC(CNc2ccc3ncc(-c4cccc(OC(F)(F)F)c4)n3n2)CC1
Outline: as §1

Measured: log2 fold change

MSL1 (UniProt Q68DK7)
UniProt Q68DK7, sequence (Q68DK7 whole entry, looked up): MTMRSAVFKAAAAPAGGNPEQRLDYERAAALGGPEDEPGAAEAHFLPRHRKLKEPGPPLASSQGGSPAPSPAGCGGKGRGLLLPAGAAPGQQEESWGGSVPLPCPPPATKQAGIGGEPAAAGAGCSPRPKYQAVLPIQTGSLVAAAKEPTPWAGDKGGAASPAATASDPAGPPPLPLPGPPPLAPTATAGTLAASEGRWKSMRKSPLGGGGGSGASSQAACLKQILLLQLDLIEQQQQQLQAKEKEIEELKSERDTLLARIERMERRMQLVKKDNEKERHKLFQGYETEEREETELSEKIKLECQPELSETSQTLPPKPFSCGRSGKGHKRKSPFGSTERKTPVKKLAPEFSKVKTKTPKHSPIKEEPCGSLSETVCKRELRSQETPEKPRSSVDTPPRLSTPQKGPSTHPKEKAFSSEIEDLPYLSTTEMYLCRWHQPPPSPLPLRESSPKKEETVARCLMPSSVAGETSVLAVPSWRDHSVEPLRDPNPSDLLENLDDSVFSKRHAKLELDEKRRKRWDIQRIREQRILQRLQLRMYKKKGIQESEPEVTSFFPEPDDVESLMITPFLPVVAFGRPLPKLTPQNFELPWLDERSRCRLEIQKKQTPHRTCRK
inactive: [1] 0.077 | volasertib 0.002 | [2] -0.19 | epoxomicin 0.007 | [3] -0.161 | [4] -0.26 | [5] -0.087 | rosiglitazone 0.028 | [6] 0.098 | [7] -0.161

MTHFS (UniProt P49914)
inactive: [1] 0.082 | [2] 0.034 | epoxomicin 0.11 | [3] 0.031 | [4] 0.02 | [5] 0.034 | rosiglitazone 0.046 | [6] -0.022 | [7] -0.019
active: volasertib 0.236

MINK1 (UniProt Q8N4C8)
UniProt Q8N4C8, sequence (Q8N4C8 whole entry, looked up): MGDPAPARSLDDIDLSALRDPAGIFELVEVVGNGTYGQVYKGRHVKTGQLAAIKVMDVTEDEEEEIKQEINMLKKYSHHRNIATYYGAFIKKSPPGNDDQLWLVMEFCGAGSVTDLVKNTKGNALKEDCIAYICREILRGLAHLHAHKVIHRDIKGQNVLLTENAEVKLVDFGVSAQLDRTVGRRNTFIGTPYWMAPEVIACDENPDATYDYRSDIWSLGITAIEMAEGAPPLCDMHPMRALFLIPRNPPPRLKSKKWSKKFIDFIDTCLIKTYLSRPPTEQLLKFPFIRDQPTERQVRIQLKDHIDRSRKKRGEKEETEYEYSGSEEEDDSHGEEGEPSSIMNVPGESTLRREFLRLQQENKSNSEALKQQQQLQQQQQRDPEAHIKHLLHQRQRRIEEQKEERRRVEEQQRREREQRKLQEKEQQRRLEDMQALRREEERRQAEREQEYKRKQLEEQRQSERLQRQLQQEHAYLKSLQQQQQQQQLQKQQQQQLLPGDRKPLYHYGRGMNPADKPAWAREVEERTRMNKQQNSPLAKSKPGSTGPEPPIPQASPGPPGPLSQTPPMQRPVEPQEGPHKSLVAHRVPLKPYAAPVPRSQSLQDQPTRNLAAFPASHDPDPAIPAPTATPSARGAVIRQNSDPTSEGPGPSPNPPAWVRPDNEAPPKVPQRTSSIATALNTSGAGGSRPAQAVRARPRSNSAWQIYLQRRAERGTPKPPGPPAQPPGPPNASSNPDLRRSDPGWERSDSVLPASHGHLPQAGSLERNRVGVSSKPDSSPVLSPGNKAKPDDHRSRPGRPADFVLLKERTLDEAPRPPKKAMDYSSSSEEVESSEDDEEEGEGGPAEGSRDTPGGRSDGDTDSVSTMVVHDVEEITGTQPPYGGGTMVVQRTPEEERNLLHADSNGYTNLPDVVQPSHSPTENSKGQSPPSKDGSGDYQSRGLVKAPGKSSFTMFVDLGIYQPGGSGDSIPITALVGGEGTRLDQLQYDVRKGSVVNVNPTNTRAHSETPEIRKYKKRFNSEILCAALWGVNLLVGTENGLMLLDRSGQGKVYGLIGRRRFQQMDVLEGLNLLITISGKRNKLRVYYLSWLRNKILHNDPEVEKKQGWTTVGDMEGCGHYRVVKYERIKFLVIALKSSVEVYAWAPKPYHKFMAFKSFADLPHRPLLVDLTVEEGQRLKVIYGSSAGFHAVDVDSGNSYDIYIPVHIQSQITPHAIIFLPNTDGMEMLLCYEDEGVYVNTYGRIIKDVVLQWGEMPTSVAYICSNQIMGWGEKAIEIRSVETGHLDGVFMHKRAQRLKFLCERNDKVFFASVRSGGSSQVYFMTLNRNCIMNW
inactive: [1] -0.01 | volasertib -0.149 | [2] 0.056 | epoxomicin -0.009 | [3] -0.011 | [4] -0.069 | [5] -0.035 | rosiglitazone 0.011 | [6] -0.004 | [7] -0.137

MITD1 (UniProt Q8WV92)
inactive: [1] -0.16 | volasertib -0.266 | [2] 0.077 | epoxomicin 0.147 | [3] 0.117 | [4] 0.057 | [5] 0.049 | rosiglitazone -0.016 | [6] 0.079 | [7] -0.365

NUMB (UniProt P49757)
UniProt P49757, sequence (P49757 whole entry, looked up): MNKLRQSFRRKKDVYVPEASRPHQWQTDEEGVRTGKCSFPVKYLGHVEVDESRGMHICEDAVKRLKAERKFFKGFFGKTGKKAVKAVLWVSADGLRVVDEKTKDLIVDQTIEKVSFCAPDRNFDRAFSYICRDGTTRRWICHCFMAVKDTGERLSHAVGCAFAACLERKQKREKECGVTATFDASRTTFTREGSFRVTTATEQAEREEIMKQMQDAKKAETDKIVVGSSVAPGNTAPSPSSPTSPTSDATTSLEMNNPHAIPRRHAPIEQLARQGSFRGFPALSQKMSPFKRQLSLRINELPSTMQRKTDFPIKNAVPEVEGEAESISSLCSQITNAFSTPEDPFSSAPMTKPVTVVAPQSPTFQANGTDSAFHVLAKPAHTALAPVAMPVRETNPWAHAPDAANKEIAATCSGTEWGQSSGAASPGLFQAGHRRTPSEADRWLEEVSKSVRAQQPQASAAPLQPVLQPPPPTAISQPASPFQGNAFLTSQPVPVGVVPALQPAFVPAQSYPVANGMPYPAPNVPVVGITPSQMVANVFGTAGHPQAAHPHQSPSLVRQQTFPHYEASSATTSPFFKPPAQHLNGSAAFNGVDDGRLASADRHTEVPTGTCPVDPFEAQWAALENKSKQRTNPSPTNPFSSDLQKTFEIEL
inactive: [1] -0.017 | volasertib 0.057 | [2] 0.02 | epoxomicin -0.013 | [3] 0.009 | [4] -0.045 | [5] -0.024 | rosiglitazone 0.053 | [6] -0.007 | [7] -0.202

NSDHL (UniProt Q15738)
inactive: [1] -0.005 | volasertib 0.084 | [2] 0.105 | epoxomicin -0.004 | [3] 0.08 | [4] -0.018 | [5] 0.012 | rosiglitazone 0.002 | [6] -0.193 | [7] -0.001

MYH11 isoform 2 (UniProt P35749)
inactive: [1] -0.021 | volasertib -0.045 | [2] 0.042 | epoxomicin 0.061 | [3] -0.005 | [4] 0.046 | [5] 0.019 | rosiglitazone 0.015 | [6] -0.077 | [7] -0.018

NFYB (UniProt P25208)
inactive: [1] 0.008 | volasertib 0.019 | [2] -0.029 | [3] -0.007 | [4] -0.055 | [5] -0.011 | rosiglitazone -0.054 | [6] 0.031 | [7] 0.085

NME7 (UniProt Q9Y5B8)
inactive: [1] -0.014 | epoxomicin -0.072 | [3] -0.033 | [4] -0.044 | [5] -0.045 | rosiglitazone 0.104 | [6] 0.014 | [7] -0.314
active: volasertib -0.358

MRPS16 (UniProt Q9Y3D3)
inactive: [1] 0.012 | volasertib -0.088 | [2] 0.018 | epoxomicin 0.041 | [3] 0.047 | [4] -0.116 | [5] 0.046 | rosiglitazone -0.071 | [7] 0.052

NOB1 (UniProt Q9ULX3)
inactive: [1] -0.053 | volasertib -0.026 | [2] 0.093 | epoxomicin -0.02 | [3] -0.033 | [4] 0.026 | [5] -0.011 | rosiglitazone 0.026 | [6] 0.04 | [7] -0.049

NUDT6 (UniProt P53370)
inactive: [1] 0.177 | volasertib 0.041 | [2] -0.289 | epoxomicin 0.031 | [3] 0.016 | [5] -0.055 | [6] -0.132

OVCA2 (UniProt Q8WZ82)
inactive: [1] -0.352 | volasertib -0.47 | [2] 0.083 | [4] 0.086 | rosiglitazone -0.033 | [7] -0.116

ORC5 (UniProt O43913)
inactive: [1] -0.196 | volasertib -0.42 | [2] 0.074 | [3] -0.071 | [4] -0.103 | [5] 0.105 | rosiglitazone 0.084 | [6] -0.029 | [7] -0.203

MLST8 (UniProt Q9BVC4)
UniProt Q9BVC4, sequence (Q9BVC4 whole entry, looked up): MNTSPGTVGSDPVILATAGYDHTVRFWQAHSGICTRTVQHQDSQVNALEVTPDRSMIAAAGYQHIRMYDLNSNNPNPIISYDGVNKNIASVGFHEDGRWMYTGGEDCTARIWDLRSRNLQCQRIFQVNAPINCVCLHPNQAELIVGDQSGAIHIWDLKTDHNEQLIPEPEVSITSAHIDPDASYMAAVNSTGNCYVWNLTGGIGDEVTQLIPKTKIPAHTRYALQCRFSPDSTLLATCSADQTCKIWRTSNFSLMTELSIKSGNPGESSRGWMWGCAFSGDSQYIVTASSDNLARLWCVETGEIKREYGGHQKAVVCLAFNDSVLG
inactive: [1] -0.22 | [2] 0.05 | epoxomicin -0.02 | [3] -0.099 | [5] 0.109 | rosiglitazone -0.029 | [6] -0.016
active: volasertib -0.353

NDUFB1 (UniProt O75438)
UniProt O75438, sequence (O75438 whole entry, looked up): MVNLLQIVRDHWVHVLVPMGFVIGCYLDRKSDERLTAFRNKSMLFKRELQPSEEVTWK
active: epoxomicin 0.396 | [7] 0.282
inactive: [1] -0.004 | volasertib -0.08 | [2] -0.099 | [3] -0.026 | [4] -0.102 | [5] 0.006 | rosiglitazone 0.009

NCAPD2 (UniProt Q15021)
UniProt Q15021, sequence (Q15021 whole entry, looked up): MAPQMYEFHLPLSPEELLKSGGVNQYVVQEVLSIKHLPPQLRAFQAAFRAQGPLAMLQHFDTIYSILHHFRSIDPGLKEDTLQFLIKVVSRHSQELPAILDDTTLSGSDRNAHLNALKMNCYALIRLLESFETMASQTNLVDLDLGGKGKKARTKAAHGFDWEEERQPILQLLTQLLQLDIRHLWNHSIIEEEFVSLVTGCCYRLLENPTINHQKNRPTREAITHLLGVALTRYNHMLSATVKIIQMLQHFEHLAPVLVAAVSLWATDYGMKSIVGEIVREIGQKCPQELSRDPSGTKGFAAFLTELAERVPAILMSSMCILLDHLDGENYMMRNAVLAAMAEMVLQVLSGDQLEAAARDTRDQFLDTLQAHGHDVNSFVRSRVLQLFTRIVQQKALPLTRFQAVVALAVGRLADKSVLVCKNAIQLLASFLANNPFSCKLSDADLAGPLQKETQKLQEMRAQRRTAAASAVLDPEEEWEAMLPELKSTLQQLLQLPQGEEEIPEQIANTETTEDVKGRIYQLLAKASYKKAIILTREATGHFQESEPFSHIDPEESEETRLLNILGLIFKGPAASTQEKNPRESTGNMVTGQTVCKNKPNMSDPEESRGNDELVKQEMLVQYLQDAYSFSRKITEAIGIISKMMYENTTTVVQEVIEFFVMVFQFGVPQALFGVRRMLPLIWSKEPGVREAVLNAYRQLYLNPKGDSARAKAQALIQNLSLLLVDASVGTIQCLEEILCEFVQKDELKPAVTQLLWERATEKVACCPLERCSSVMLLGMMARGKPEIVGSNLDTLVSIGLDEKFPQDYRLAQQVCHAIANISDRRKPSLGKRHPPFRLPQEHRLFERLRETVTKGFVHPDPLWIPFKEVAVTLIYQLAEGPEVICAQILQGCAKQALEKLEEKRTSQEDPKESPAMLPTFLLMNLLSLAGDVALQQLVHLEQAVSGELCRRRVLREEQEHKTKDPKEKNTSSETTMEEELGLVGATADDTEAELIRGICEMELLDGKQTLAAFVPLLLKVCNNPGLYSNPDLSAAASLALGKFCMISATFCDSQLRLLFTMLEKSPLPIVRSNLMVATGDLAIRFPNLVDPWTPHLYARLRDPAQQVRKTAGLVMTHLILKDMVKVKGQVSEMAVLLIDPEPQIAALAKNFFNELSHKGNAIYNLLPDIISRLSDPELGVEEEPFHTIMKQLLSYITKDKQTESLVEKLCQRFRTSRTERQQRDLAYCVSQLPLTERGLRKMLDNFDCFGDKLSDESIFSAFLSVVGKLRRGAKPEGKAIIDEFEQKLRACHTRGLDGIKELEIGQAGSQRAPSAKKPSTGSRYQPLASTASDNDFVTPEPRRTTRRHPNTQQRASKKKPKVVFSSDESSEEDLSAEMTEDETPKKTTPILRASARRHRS
inactive: [1] -0.131 | [2] 0.081 | epoxomicin 0.019 | [3] -0.085 | [4] 0 | [5] 0.075 | rosiglitazone 0.023 | [6] 0.044 | [7] -0.098
active: volasertib -0.486

NDUFAF6 (UniProt Q330K2)
active: [7] -0.721
inactive: [1] -0.27 | volasertib -0.027 | [2] -0.028 | epoxomicin 0.055 | [3] -0.089 | [4] -0.059 | [5] -0.078 | rosiglitazone 0.134 | [6] -0.014

OXR1 isoform 2 (UniProt Q8N573)
inactive: [1] -0.092 | volasertib -0.09 | [2] -0.082 | epoxomicin 0.127 | [4] 0.056 | [5] -0.004 | [6] -0.015 | [7] -0.244

NAT14 (UniProt Q8WUY8)
inactive: [1] -0.192 | volasertib -0.261 | [2] 0.063 | epoxomicin -0.024 | [3] 0.064 | [5] 0.077 | rosiglitazone 0.095 | [6] -0.107

OSBPL3 (UniProt Q9H4L5)
inactive: [1] 0.136 | volasertib 0.621 | [2] -0.126 | epoxomicin -0.37 | [3] -0.235 | [5] 0 | [6] 0.164

MYLK (UniProt Q15746)
inactive: [1] -0.015 | volasertib -0.148 | [2] -0.172 | [3] -0.047 | [4] 0.042 | [5] 0.184 | rosiglitazone 0.202 | [6] -0.126 | [7] -0.005

NPC1L1 (UniProt Q9UHC9)
inactive: [1] -0.029 | volasertib -0.016 | [2] 0.2 | [5] -0.016 | rosiglitazone 0.045 | [6] -0.081

NFYC (UniProt Q13952)
inactive: [1] 0.012 | volasertib 0.015 | [2] -0.021 | epoxomicin -0.001 | [3] 0.006 | [4] -0.015 | [5] 0.041 | rosiglitazone 0.059 | [6] -0.063 | [7] 0

NOP58 (UniProt Q9Y2X3)
inactive: [1] 0.095 | volasertib -0.066 | [2] 0.057 | epoxomicin -0.263 | [3] 0.005 | [4] 0.192 | [5] 0.052 | rosiglitazone -0.052 | [6] 0.234 | [7] 0.2

MON1A (UniProt Q86VX9)
inactive: [1] -0.11 | volasertib -0.012 | [2] -0.141 | epoxomicin -0.101 | [3] 0.004 | [4] 0.003 | rosiglitazone 0.134 | [6] 0.032 | [7] -0.041

MRPS21 (UniProt P82921)
inactive: [1] 0.062 | volasertib -0.008 | [2] 0.063 | epoxomicin 0.064 | [3] -0.052 | [5] 0.058 | rosiglitazone 0.165 | [6] -0.205

MMADHC (UniProt Q9H3L0)
UniProt Q9H3L0, sequence (Q9H3L0 whole entry, looked up): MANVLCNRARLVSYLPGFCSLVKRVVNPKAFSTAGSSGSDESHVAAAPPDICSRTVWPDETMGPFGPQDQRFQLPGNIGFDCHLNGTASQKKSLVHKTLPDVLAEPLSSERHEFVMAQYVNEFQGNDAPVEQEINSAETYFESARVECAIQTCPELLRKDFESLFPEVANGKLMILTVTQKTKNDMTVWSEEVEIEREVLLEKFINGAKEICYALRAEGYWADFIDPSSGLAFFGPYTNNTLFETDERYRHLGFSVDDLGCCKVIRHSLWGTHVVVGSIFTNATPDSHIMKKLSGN
inactive: [1] -0.024 | [2] 0.087 | [3] -0.013 | [4] 0.03 | [5] 0.006 | rosiglitazone 0.015 | [6] 0.047 | [7] 0.181
active: volasertib -0.482

NIBAN1 (UniProt Q9BZQ8)
inactive: [1] -0.16 | [2] 0.073 | epoxomicin 0.066 | [3] -0.039 | [4] -0.085 | [5] 0.022 | rosiglitazone 0.055 | [6] 0.04 | [7] -0.208
active: volasertib -0.428

MSTO1 (UniProt Q9BUK6)
inactive: [1] 0.014 | volasertib -0.012 | [2] 0.046 | epoxomicin 0.044 | [3] 0.038 | [4] -0.119 | [5] 0.071 | rosiglitazone 0.119 | [6] -0.057 | [7] -0.185

NCBP2AS2 (UniProt Q69YL0)
UniProt Q69YL0, sequence (Q69YL0 whole entry, looked up): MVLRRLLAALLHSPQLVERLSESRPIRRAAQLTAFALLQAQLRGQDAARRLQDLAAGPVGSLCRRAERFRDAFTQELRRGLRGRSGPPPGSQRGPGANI
inactive: [1] -0.255 | volasertib -0.193 | [2] -0.1 | [3] 0.027 | [4] 0.026 | [5] -0.072 | rosiglitazone -0.063 | [6] 0.049
active: [7] -0.906

MT-ND1 (UniProt P03886)
inactive: [1] -0.157 | volasertib 0.147 | [2] 0.035 | epoxomicin 0.063 | [3] 0.094 | [5] 0.253 | rosiglitazone -0.071 | [6] -0.115

NPM3 (UniProt O75607)
UniProt O75607, sequence (O75607 whole entry, looked up): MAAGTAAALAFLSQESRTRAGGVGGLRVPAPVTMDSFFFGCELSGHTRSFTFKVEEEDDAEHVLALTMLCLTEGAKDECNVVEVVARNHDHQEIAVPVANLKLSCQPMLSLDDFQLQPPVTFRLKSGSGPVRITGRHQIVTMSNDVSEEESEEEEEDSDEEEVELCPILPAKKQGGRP
inactive: [1] 0.065 | volasertib 0.124 | [2] -0.099 | [3] 0.036 | [4] 0.014 | [5] -0.011 | rosiglitazone -0.122 | [6] 0.143 | [7] 0.145
